Results taken from PubChem BioAssay AID1159580 (chemical genetic matrix, 2015).
About 2,000 (36%) of roughly 5,500 compounds were called active. Not shown: some 18% with an inconclusive outcome. No stated cut-off is given here; in the data, active means normalized growth mostly below about 0.91 (no sharp cut-off); inconclusive means no clear call, values can overlap the other calls; inactive means mostly above about 0.92. The list shows a part of the results.

Test: chemical genetic growth profiling, strain panel (AID 1159580);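 further: tested at 20 µM; growth read once vehicle control cultures reached saturation at 30 °C; 1 = growth at the plate median or of vehicle wells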
Conditions: growth OD

Measured: normalized growth

CC(=O)O.CC(=O)O.[Cd]
active: S. cerevisiae deletion strains, locus YJR043C, strain POL32, stronger effect = lower value 0.298 | S. cerevisiae deletion strains, locus YJR075W, strain HOC1, stronger effect = lower value 0.202 | S. cerevisiae deletion strains, locus YKL009W, strain mrt4, stronger effect = lower value 0.639 | S. cerevisiae deletion strains, locus YKL068W, stronger effect = lower value 0.651 | S. cerevisiae deletion strains, locus YKL085W, strain MDH1 (second series), stronger effect = lower value 0.372 | S. cerevisiae deletion strains, locus YKL085W, strain MDH1, stronger effect = lower value 0.372 | S. cerevisiae deletion strains, locus YKL160W, strain elf1, stronger effect = lower value 0.533 | S. cerevisiae deletion strains, locus YKL190W, strain CNB1, stronger effect = lower value 0.125 | S. cerevisiae deletion strains, locus YKR001C, strain vps1, stronger effect = lower value 0.12 | S. cerevisiae deletion strains, locus YKR026C, strain gcn3, stronger effect = lower value 0.82 | S. cerevisiae deletion strains, locus YKR091W, strain srl3, stronger effect = lower value 0.793 | S. cerevisiae deletion strains, locus YLL001W, strain dnm1, stronger effect = lower value 0.68 | S. cerevisiae deletion strains, locus YLL026W, stronger effect = lower value 0.603 | S. cerevisiae deletion strains, locus YLL041C, strain sdh2, stronger effect = lower value 0.785 | S. cerevisiae deletion strains, locus YLR027C, strain aat2, stronger effect = lower value 0.664 | S. cerevisiae deletion strains, locus YLR039C, strain RIC1, stronger effect = lower value 0.166 | S. cerevisiae deletion strains, locus YLR058C, strain SHM2, stronger effect = lower value 0.154 | S. cerevisiae deletion strains, locus YLR102C, strain apc9, stronger effect = lower value 0.464 | S. cerevisiae deletion strains, locus YLR221C, strain rsa3, stronger effect = lower value 0.669 | S. cerevisiae deletion strains, locus YLR258W, strain gsy2, stronger effect = lower value 0.698 | S. cerevisiae deletion strains, locus YLR262C, strain YPT6 (second series), stronger effect = lower value 0.403 | S. cerevisiae deletion strains, locus YLR262C, strain YPT6, stronger effect = lower value 0.133 | S. cerevisiae deletion strains, locus YLR268W, strain sec22, stronger effect = lower value 0.158 | S. cerevisiae deletion strains, locus YLR320W, strain mms22, stronger effect = lower value 0.696 | S. cerevisiae deletion strains, locus YLR330W, strain CHS5, stronger effect = lower value 0.811 | S. cerevisiae deletion strains, locus YLR342W, strain FKS1 (second series), stronger effect = lower value 0.311 | S. cerevisiae deletion strains, locus YLR342W, strain FKS1, stronger effect = lower value 0.862 | S. cerevisiae deletion strains, locus YLR357W, strain rsc2, stronger effect = lower value 0.522 | S. cerevisiae deletion strains, locus YLR370C, strain arc18, stronger effect = lower value 0.313 | S. cerevisiae deletion strains, locus YLR371W, strain rom2, stronger effect = lower value 0.188 | S. cerevisiae deletion strains, locus YLR384C, strain iki3, stronger effect = lower value 0.804 | S. cerevisiae deletion strains, locus YLR418C, strain cdc73, stronger effect = lower value 0.175 | S. cerevisiae deletion strains, locus YML016C, strain PPZ1, stronger effect = lower value 0.224 | S. cerevisiae deletion strains, locus YML032C, strain rad52, stronger effect = lower value 0.313 | S. cerevisiae deletion strains, locus YML120C, strain ndi1, stronger effect = lower value 0.695 | S. cerevisiae deletion strains, locus YML124C, strain tub3, stronger effect = lower value 0.304 | S. cerevisiae deletion strains, locus YMR058W, strain fet3, stronger effect = lower value 0.0708 | S. cerevisiae deletion strains, locus YMR078C, strain ctf18, stronger effect = lower value 0.462 | S. cerevisiae deletion strains, locus YMR125W, strain sto1, stronger effect = lower value 0.87 | S. cerevisiae deletion strains, locus YMR129W, stronger effect = lower value 0.802 | S. cerevisiae deletion strains, locus YMR205C, strain PFK2, stronger effect = lower value 0.675 | S. cerevisiae deletion strains, locus YMR223W, strain ubp8, stronger effect = lower value 0.271 | S. cerevisiae deletion strains, locus YMR231W, strain pep5, stronger effect = lower value 0.179 | S. cerevisiae deletion strains, locus YMR263W, strain SAP30, stronger effect = lower value 0.221 | S. cerevisiae deletion strains, locus YMR307W, strain GAS1, stronger effect = lower value 0.172 | S. cerevisiae deletion strains, locus YNL067W, strain RPL9B, stronger effect = lower value 0.289 | S. cerevisiae deletion strains, locus YNL071W, strain lat1, stronger effect = lower value 0.757 | S. cerevisiae deletion strains, locus YNL128W, strain TEP1, stronger effect = lower value 0.234 | S. cerevisiae deletion strains, locus YNL153C, strain GIM3, stronger effect = lower value 0.468 | S. cerevisiae deletion strains, locus YNL209W, strain ssb2, stronger effect = lower value 0.583 | S. cerevisiae deletion strains, locus YNL233W, strain BNI4, stronger effect = lower value 0.394 | S. cerevisiae deletion strains, locus YNL248C, strain rpa49, stronger effect = lower value 0.765 | S. cerevisiae deletion strains, locus YNL250W, strain rad50, stronger effect = lower value 0.269 | S. cerevisiae deletion strains, locus YNL271C, strain bni1, stronger effect = lower value 0.3 | S. cerevisiae deletion strains, locus YNL298W, strain CLA4, stronger effect = lower value 0.345 | S. cerevisiae deletion strains, locus YNL307C, strain MCK1, stronger effect = lower value 0.124 | S. cerevisiae deletion strains, locus YNL322C, strain KRE1 (second series), stronger effect = lower value 0.547 | S. cerevisiae deletion strains, locus YNL322C, strain KRE1, stronger effect = lower value 0.139 | S. cerevisiae deletion strains, locus YNR049C, strain mso1, stronger effect = lower value 0.819 | S. cerevisiae deletion strains, locus YNR052C, strain pop2, stronger effect = lower value 0.164 | S. cerevisiae deletion strains, locus YOL006C, strain TOP1, stronger effect = lower value 0.153 | S. cerevisiae deletion strains, locus YOL147C, strain pex11, stronger effect = lower value 0.32 | S. cerevisiae deletion strains, locus YOR001W, strain rrp6, stronger effect = lower value 0.752 | S. cerevisiae deletion strains, locus YOR061W, strain CKA2, stronger effect = lower value 0.269 | S. cerevisiae deletion strains, locus YOR069W, strain VPS5, stronger effect = lower value 0.222 | S. cerevisiae deletion strains, locus YOR070C, strain gyp1, stronger effect = lower value 0.669 | S. cerevisiae deletion strains, locus YOR080W, strain dia2, stronger effect = lower value 0.851 | S. cerevisiae deletion strains, locus YOR083W, strain WHI5, stronger effect = lower value 0.59 | S. cerevisiae deletion strains, locus YOR106W, strain vam3, stronger effect = lower value 0.408 | S. cerevisiae deletion strains, locus YOR136W, strain idh2, stronger effect = lower value 0.263 | S. cerevisiae deletion strains, locus YOR144C, strain elg1, stronger effect = lower value 0.461 | S. cerevisiae deletion strains, locus YOR184W, strain ser1, stronger effect = lower value 0.25 | S. cerevisiae deletion strains, locus YOR265W, strain rbl2, stronger effect = lower value 0.769 | S. cerevisiae deletion strains, locus YOR270C, strain vph1, stronger effect = lower value 0.405 | S. cerevisiae deletion strains, locus YOR316C, strain cot1, stronger effect = lower value 0.356 | S. cerevisiae deletion strains, locus YPL051W, strain arl3, stronger effect = lower value 0.207 | S. cerevisiae deletion strains, locus YPL055C, strain LGE1, stronger effect = lower value 0.169 | S. cerevisiae deletion strains, locus YPL078C, strain atp4, stronger effect = lower value 0.707 | S. cerevisiae deletion strains, locus YPL240C, strain hsp82, stronger effect = lower value 0.731 | S. cerevisiae deletion strains, locus YPL241C, strain CIN2, stronger effect = lower value 0.271 | S. cerevisiae deletion strains, locus YPR119W, strain clb2, stronger effect = lower value 0.433 | S. cerevisiae deletion strains, locus YPR141C, strain kar3, stronger effect = lower value 0.418 | S. cerevisiae deletion strains, locus YPR163C, strain tif3, stronger effect = lower value 0.441 | S. cerevisiae deletion strains, locus YPR167C, strain met16, stronger effect = lower value 0.387 | S. cerevisiae deletion strains, strain wtn01, stronger effect = lower value 0.254 | S. cerevisiae strains, strain wild type, stronger effect = lower value 0.13
inactive: S. cerevisiae deletion strains, locus YOL012C, strain htz1 0.261 | S. cerevisiae deletion strains, locus YOR290C, strain snf2, stronger effect = lower value 0.927 | S. cerevisiae deletion strains, locus YPL106C, strain sse1, stronger effect = lower value 1.01
